Substitutions are numbered along the chain they refer to.

Assay in all cases: PBM; 200 nM protein, PBS
What all share (settings): dsDNA, one strand shown

Test [1] concerns the target T1, SIX6 (Homo sapiens, UniProt O95475 114-200, T165G).
T1 sequence: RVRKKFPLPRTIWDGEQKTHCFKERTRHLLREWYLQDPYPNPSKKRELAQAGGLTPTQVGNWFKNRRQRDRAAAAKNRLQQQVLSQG

Test [2] concerns the target HESX1 (Homo sapiens, UniProt Q9UBX0 95-180).
The target in test [3] is HOXA2 (Homo sapiens, UniProt O43364 129-215, R185T).
Test [4] deals with ALX3 (Homo sapiens, UniProt O95076 139-225, N203Q).
Test [5] addresses HOXA2 (Homo sapiens, UniProt O43364 129-215, R185K).
Test [6] addresses ALX3 (Homo sapiens, UniProt O95076 139-225).
Test [7] deals with ALX3 (Homo sapiens, UniProt O95076 139-225, L168Q).
The target in test [8] is ALX3 (Homo sapiens, UniProt O95076 139-225, L168V).
The target of test [9] is HOXA2 (Homo sapiens, UniProt O43364 129-215, Y150S).
For test [10], the target named is ALX3 (Homo sapiens, UniProt O95076 139-225, N203S).
Test [11] concerns the target HOXA2 (Homo sapiens, UniProt O43364 129-215).
Test [12] addresses T2, SIX6 (Homo sapiens, UniProt O95475 114-200, T165A).
T2 sequence: T1 sequence with G52A

The target in test [13] is PITX2 (Homo sapiens, UniProt Q99697 72-157).
The target of test [14] is T3, NKX2-6 (Homo sapiens, UniProt A6NCS4 118-204, R150C).
T3 sequence: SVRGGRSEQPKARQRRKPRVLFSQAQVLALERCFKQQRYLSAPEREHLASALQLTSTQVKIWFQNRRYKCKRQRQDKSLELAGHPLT

The target of test [15] is PROP1 (Homo sapiens, UniProt O75360 56-141).
The target in test [16] is PROP1 (Homo sapiens, UniProt O75360 56-141, R99H).
Test [17] has as its target PROP1 (Homo sapiens, UniProt O75360 56-141, F88S).

Chain of HOXA2 (Homo sapiens, UniProt O43364 129-215) (O43364 129-215): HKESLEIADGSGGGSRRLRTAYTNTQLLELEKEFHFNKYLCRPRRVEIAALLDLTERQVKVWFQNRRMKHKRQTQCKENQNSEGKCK
Chain of HOXA2 (Homo sapiens, UniProt O43364 129-215, R185T) (O43364 129-215 R185T): as the sequence (O43364 129-215) above, with R57T counted along it
Chain of HESX1 (Q9UBX0 95-180): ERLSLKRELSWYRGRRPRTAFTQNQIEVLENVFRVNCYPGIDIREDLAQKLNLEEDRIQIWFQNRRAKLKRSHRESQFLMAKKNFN
Chain of HOXA2 (Homo sapiens, UniProt O43364 129-215, Y150S) (O43364 129-215 Y150S): as the sequence (O43364 129-215) above, with Y22S counted along it
Chain of ALX3 (Homo sapiens, UniProt O95076 139-225) (O95076 139-225): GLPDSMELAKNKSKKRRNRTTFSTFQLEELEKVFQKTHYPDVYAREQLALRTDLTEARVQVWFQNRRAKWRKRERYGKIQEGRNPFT
Chain of HOXA2 (Homo sapiens, UniProt O43364 129-215, R185K) (O43364 129-215 R185K): as the sequence (O43364 129-215) above, with R57K counted along it
Chain of ALX3 (Homo sapiens, UniProt O95076 139-225, N203S) (O95076 139-225 N203S): as the sequence (O95076 139-225) above, with N65S counted along it
Chain of ALX3 (Homo sapiens, UniProt O95076 139-225, N203Q) (O95076 139-225 N203Q): as the sequence (O95076 139-225) above, with N65Q counted along it
Chain of ALX3 (Homo sapiens, UniProt O95076 139-225, L168Q) (O95076 139-225 L168Q): as the sequence (O95076 139-225) above, with L30Q counted along it
Chain of PROP1 (Homo sapiens, UniProt O75360 56-141, F88S) (O75360 56-141 F88S): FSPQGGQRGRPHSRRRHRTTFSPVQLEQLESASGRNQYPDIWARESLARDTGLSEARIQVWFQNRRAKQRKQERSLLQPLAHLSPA
Chain of PROP1 (Homo sapiens, UniProt O75360 56-141) (O75360 56-141): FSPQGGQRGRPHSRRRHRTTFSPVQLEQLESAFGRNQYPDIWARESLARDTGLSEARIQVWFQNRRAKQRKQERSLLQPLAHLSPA
Chain of PROP1 (Homo sapiens, UniProt O75360 56-141, R99H) (O75360 56-141 R99H): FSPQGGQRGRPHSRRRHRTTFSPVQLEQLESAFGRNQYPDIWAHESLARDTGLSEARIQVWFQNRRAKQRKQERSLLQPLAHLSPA
Chain of ALX3 (Homo sapiens, UniProt O95076 139-225, L168V) (O95076 139-225 L168V): as the sequence (O95076 139-225) above, with L30V counted along it

As for CGACACCC, the binding signal in test [1] is 10.5 upbm affinity estimate (log intensity, higher = more binding, comparable within an allelic series).
As for GCATAAAC, the binding signal in [2] was 7.44 upbm affinity estimate (log intensity, higher = more binding, comparable within an allelic series).
For AGACACCA, the binding signal in test [1] is 10.5 upbm affinity estimate (log intensity, higher = more binding, comparable within an allelic series).
GACACCCC: the binding signal in test [1] is 10.6 upbm affinity estimate (log intensity, higher = more binding, comparable within an allelic series).
Regarding CCCCCCCA, the binding signal in test [3] was 7.25 upbm affinity estimate (log intensity, higher = more binding, comparable within an allelic series); in test [4] it was 7.7 upbm affinity estimate (log intensity, higher = more binding, comparable within an allelic series); in test [5] it was 9.99 upbm affinity estimate (log intensity, higher = more binding, comparable within an allelic series); in [6], 7.68 upbm affinity estimate (log intensity, higher = more binding, comparable within an allelic series); in [7], 7.68 upbm affinity estimate (log intensity, higher = more binding, comparable within an allelic series); in test [8], 7.64 upbm affinity estimate (log intensity, higher = more binding, comparable within an allelic series). For the same sequence, the binding signal in test [9] was 10.2 upbm affinity estimate (log intensity, higher = more binding, comparable within an allelic series); in test [10], 7.67 upbm affinity estimate (log intensity, higher = more binding, comparable within an allelic series); in [11] it was 7.37 upbm affinity estimate (log intensity, higher = more binding, comparable within an allelic series).
As for GAGAATGA, in test [2], the binding signal was 7.23 upbm affinity estimate (log intensity, higher = more binding, comparable within an allelic series).
Take CGTATTAC: the binding signal in [3] was 9.06 upbm affinity estimate (log intensity, higher = more binding, comparable within an allelic series); in [4] it was 8.19 upbm affinity estimate (log intensity, higher = more binding, comparable within an allelic series); in test [6] it was 9.9 upbm affinity estimate (log intensity, higher = more binding, comparable within an allelic series); in test [10], 8.23 upbm affinity estimate (log intensity, higher = more binding, comparable within an allelic series); in test [11], 9.08 upbm affinity estimate (log intensity, higher = more binding, comparable within an allelic series).
AGTGACAC: the binding signal in test [1] is 10.6 upbm affinity estimate (log intensity, higher = more binding, comparable within an allelic series); in [12] it was 10.5 upbm affinity estimate (log intensity, higher = more binding, comparable within an allelic series).
Regarding AAGACACC, the binding signal in test [1] is 10.6 upbm affinity estimate (log intensity, higher = more binding, comparable within an allelic series).
Take ATAACTGC: in test [2], the binding signal was 7.57 upbm affinity estimate (log intensity, higher = more binding, comparable within an allelic series).
As for GACACCTA, the binding signal is 10.6 upbm affinity estimate (log intensity, higher = more binding, comparable within an allelic series) in [1] and 10.5 upbm affinity estimate (log intensity, higher = more binding, comparable within an allelic series) in test [12].
Turning to ATTTACGC, the binding signal in [2] is 7.63 upbm affinity estimate (log intensity, higher = more binding, comparable within an allelic series).
Turning to GGTGACAC, the binding signal in test [1] is 10.4 upbm affinity estimate (log intensity, higher = more binding, comparable within an allelic series); in test [12], 10.4 upbm affinity estimate (log intensity, higher = more binding, comparable within an allelic series).
For the sequence ACACCACC, the binding signal in test [1] is 10.3 upbm affinity estimate (log intensity, higher = more binding, comparable within an allelic series).
Take CCGACACC: the binding signal in [1] was 10.4 upbm affinity estimate (log intensity, higher = more binding, comparable within an allelic series); in test [12], 10.3 upbm affinity estimate (log intensity, higher = more binding, comparable within an allelic series).
Turning to AGGTGTCG, the binding signal is 10.5 upbm affinity estimate (log intensity, higher = more binding, comparable within an allelic series) in test [1] and 10.4 upbm affinity estimate (log intensity, higher = more binding, comparable within an allelic series) in test [12].
As for AGACACCC, the binding signal in test [1] is 10.5 upbm affinity estimate (log intensity, higher = more binding, comparable within an allelic series).
On the same count and under the same terms, the value for CTGGTGTC was 10.6 upbm affinity estimate (log intensity, higher = more binding, comparable within an allelic series).
With ATTACACC, the binding signal is 10.7 upbm affinity estimate (log intensity, higher = more binding, comparable within an allelic series) in [1]; 10.7 upbm affinity estimate (log intensity, higher = more binding, comparable within an allelic series) in test [12]; 9.68 upbm affinity estimate (log intensity, higher = more binding, comparable within an allelic series) in test [13].
CCCCCACG: the binding signal was 6.91 upbm affinity estimate (log intensity, higher = more binding, comparable within an allelic series) in test [3]; 9.26 upbm affinity estimate (log intensity, higher = more binding, comparable within an allelic series) in test [14]; 9.95 upbm affinity estimate (log intensity, higher = more binding, comparable within an allelic series) in test [5]; 6.48 upbm affinity estimate (log intensity, higher = more binding, comparable within an allelic series) in test [15]; 6.59 upbm affinity estimate (log intensity, higher = more binding, comparable within an allelic series) in [16]; 6.32 upbm affinity estimate (log intensity, higher = more binding, comparable within an allelic series) in test [17]. Moreover, the binding signal in test [9] is 10.4 upbm affinity estimate (log intensity, higher = more binding, comparable within an allelic series); in [11] it was 6.93 upbm affinity estimate (log intensity, higher = more binding, comparable within an allelic series).

For the origin of these results see PMC11006913.
